SRC1 TRFRET art – TR-FRET detection interference compounds, primary screen, artefact control for PPARgamma SRC-1 recruitment agonists, biochemical, TR-FRET emission ratio | TR-FRET detection artefact counter-screen; hits give high values | TR-FRET ratio at 8 µM | actives 0.34% (n = 99,000); in the data active means TR-FRET ratio above about 2300
PPARg SRC1 recr – PPARgamma agonists recruiting SRC-1 coactivator, primary screen, biochemical; Peroxisome proliferator-activated receptor gamma (Homo sapiens), P37231; PPARgamma-SRC-1 coactivator recruitment biochemical assay; activation, % at 8 µM; actives 0.41% (n = 200,000); in the data active means activation above about 19%;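 further: 0% = DMSO and 100% = reference agonist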
Target sequence (P37231 whole entry, looked up): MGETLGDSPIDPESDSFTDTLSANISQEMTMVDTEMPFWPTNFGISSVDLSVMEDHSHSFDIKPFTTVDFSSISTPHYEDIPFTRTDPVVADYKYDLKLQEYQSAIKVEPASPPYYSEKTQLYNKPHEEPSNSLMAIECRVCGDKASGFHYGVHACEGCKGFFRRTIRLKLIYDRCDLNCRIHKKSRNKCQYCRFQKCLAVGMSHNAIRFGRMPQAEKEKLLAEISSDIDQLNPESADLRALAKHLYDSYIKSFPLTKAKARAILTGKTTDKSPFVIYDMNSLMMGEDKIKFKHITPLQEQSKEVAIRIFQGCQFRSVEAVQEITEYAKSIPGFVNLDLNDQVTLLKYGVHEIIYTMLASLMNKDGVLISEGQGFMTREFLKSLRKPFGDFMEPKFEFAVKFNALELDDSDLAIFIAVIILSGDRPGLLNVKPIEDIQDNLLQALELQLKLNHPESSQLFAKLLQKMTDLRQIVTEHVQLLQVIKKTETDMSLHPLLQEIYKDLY
SRC2 TRFRET art – TR-FRET signal artefacts, primary screen, artefact control for PPARgamma SRC-2 agonist project, biochemical; TR-FRET artefact counter-screen; hits give high values; TR-FRET ratio at 8 µM; actives 0.4% (n = 200,000); AID 1049, 2008
PPARg SRC-2 ag – agonists of PPARg-SRC-2 recruitment, primary screen, biochemical, HTS; Peroxisome proliferator-activated receptor gamma (Homo sapiens), P37231; PPARgamma LBD-SRC-2 recruitment; activation, % at 8 µM; actives 0.34% (n = 200,000); AID 1032, 2008; in the data active means activation above about 22%;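 further: 0% = vehicle and 100% = reference agonist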
SRC3 TRFRET art – TR-FRET detection interference compounds, artefact control for PPARgamma SRC-3 recruitment agonists, biochemical, TR-FRET ratio; TR-FRET artefact counter-screen, PPARgamma/SRC-3 format; hits give high values; TR-FRET ratio at 8 µM; actives 0.39% (n = 99,000); AID 1048, 2008
PPARg SRC-3 ag – PPARgamma agonists recruiting SRC-3 coactivator, primary screen, biochemical | Peroxisome proliferator-activated receptor gamma (Homo sapiens), P37231 | biochemical PPARgamma/SRC-3 coactivator recruitment assay | activation, % at 8 µM | actives 0.26% (n = 200,000) | AID 731, 2007; in the data active means activation above about 23%;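 further: 0% = DMSO and 100% = reference agonist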
PPARg SRC2 ag – agonists of PPARgamma SRC-2 coactivator recruitment, confirmation, biochemical, HTS. biochemical SRC-2 recruitment by PPARgamma. shares compounds with PPARg SRC-3 ag. AID 1297, 2008. activation, % at 8 µM. actives 52% (n = 790); in the data active means activation above about 22%;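 further: 0% = vehicle alone and 100% = reference agonist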
PPARg SRC1 ag – PPARgamma agonists recruiting SRC-1 coactivator, confirmation, biochemical | shares compounds with PPARg SRC-3 ag | PPARgamma–SRC-1 coactivator recruitment biochemical assay | activation, % at 8 µM | actives 43% (n = 790) | AID 1300, 2008; in the data active means activation above about 20%;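 further: 0% = vehicle wells and 100% = reference agonist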
PPARg SRC3 conf – PPARgamma-driven SRC-3 coactivator recruitment agonists, confirmation, biochemical; shares compounds with PPARg SRC-3 ag; biochemical PPARgamma-SRC-3 coactivator recruitment, agonist mode; activation, % at 8 µM; actives 29% (n = 790); in the data active means activation above about 24%;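 further: 0% = vehicle wells and 100% = reference agonist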
An asterisk follows results filed as active; / = no result given. Only some compounds are listed: those with a hit (about 0.84% of all), similar ones and a draw of the others. Unless noted, no stated cut-off is given here; in the data, active means TR-FRET ratio above about 2000; inactive means the rest.

SMILES	SRC1 TRFRET art	PPARg SRC1 recr	SRC2 TRFRET art	PPARg SRC-2 ag	SRC3 TRFRET art	PPARg SRC-3 ag	PPARg SRC2 ag	PPARg SRC1 ag	PPARg SRC3 conf
Clc1ccc(Cl)c(-c2ccc(/C=N/c3ncn[nH]3)o2)c1	/	49.4*	2699*	53.7*	/	58.2*	52.8*	38.4*	29.9*
O=C(NCCc1ccccc1)C1CCCN(S(=O)(=O)c2cccs2)C1 (stereo not given)	/	-2.4	1499	1.4	/	-4.0	/	/	/
COc1ccc([N+](=O)[O-])cc1NC(=O)c1ccc(Br)s1	2669*	22.0*	2056*	16.6	2129*	12.7	19.7	13.2	5.8
O=C(COC(=O)c1cc(-c2ccc(Cl)s2)nc2ccccc12)NCc1ccco1	/	13.2	1744	19.2	/	18.0	/	/	/
O=C1c2ccccc2C(=O)c2c1ccc1c(=O)n(-c3ccccc3)[nH]c21	1572	9.9	1455	5.9	1724	2.5	/	/	/
CNC(=S)N1N=C(c2ccc(Br)cc2)CC1c1ccc(OC)cc1 (stereo not given)	2835*	22.9*	2412*	17.8	2788*	20.7	36.9*	29.9*	21.1
O=S(=O)(/C=C/c1ccccc1)NCc1ccccc1Cl	1688	6.0	1582	0.6	1710	0.9	/	/	/
COc1ccc(CNC(=O)COC(=O)c2cc(-c3ccc(Cl)s3)nc3ccccc23)cc1	/	12.8	2696*	22.9*	/	17.4	19.9	15.6	12.5
Cc1nnc(N2C(=O)C(O)=C(C(=O)c3ccco3)C2c2ccc(F)cc2)s1 (stereo not given)	/	27.9*	2061*	38.1*	/	49.5*	41.1*	32.4*	28.2*
COc1ccc(-n2c(O)c(C=Nc3ccccc3)c3ccccc3c2=O)cc1	1953	0.8	1565	2.3	1574	-0.9	/	/	/
COC(=O)c1ccc2c(=O)n(Cc3ccco3)c(SCC(=O)Nc3ccc(C)c(Cl)c3)nc2c1	/	16.2	1665	10.1	/	-10.8	/	/	/
N#Cc1ccccc1CSc1ccc(-c2nc3ccccc3[nH]2)cn1	/	22.2*	1850	33.5*	/	26.1*	34.8*	22.8*	21.8
CC(C)Sc1nc2sc3c(c2c2nnc(SCC(=O)NCc4ccco4)n12)CCCC3	/	19.3*	1699	10.5	/	10.5	8.7	0.4	5.0
CSc1nc(-c2ccccc2)nc(N2CCOCC2)c1C(C)=O	1726	1.1	1658	5.5	1978	0.9	/	/	/
CSc1nc2sccc2c(=O)[nH]1	1900	-3.4	1538	-1.6	1619	1.0	/	/	/
CCCCn1c(NC(=O)c2ccccc2Cl)c(C#N)c2nc3ccccc3nc21	/	13.4	1951	21.8	/	23.1	/	/	/
COC(=O)c1sc(-c2ccccc2)cc1NC(=O)C1CC1	2544*	32.6*	2243*	30.2*	2499*	21.0	32.0*	21.1*	17.6
Cc1ccc(-c2cc(C(=O)N(C)Cc3cnn(C)c3C)c3cc(Br)ccc3n2)cc1	1935	6.7	1910	6.3	2046	10.2	/	/	/
CC(C)CC(=O)NC(=S)Nc1cccc2nsnc12	5013*	135.4*	3677*	86.8*	4035*	62.1*	136.6*	104.9*	81.0*
Cc1cc(C)cc(N(CC(=O)NCCSCc2ccccc2)S(C)(=O)=O)c1	1881	4.8	1658	7.0	1834	4.3	/	/	/
O=C1C2CCCN2c2ccc(S(=O)(=O)N3CCOCC3)cc2N1Cc1cccc(C(F)(F)F)c1 (stereo not given)	/	4.3	1640	5.8	/	4.8	/	/	/
CC(C)(C)NC(=S)NCc1ccncc1	2184	12.8	1577	-1.7	1600	2.7	/	/	/
Cc1cc2cc(CNC(=O)c3cc4ccccc4o3)ccc2n1C	/	21.5*	2988*	18.1	/	31.5*	41.3*	31.8*	23.1
CN(C)c1ccc(NC(=O)Oc2ccccc2)cc1	/	15.2	2246*	58.4*	/	91.4*	6.7	3.2	4.5
COCC(=O)Nc1cc(Cl)c(OC)cc1OC	1288	4.7	1586	7.4	1550	2.5	/	/	/
SMILES	SRC1 TRFRET art	PPARg SRC1 recr	SRC2 TRFRET art	PPARg SRC-2 ag	SRC3 TRFRET art	PPARg SRC-3 ag	PPARg SRC2 ag	PPARg SRC1 ag	PPARg SRC3 conf
O=c1c(Cc2ccc(F)cc2)c(O)ccn1CCCN1CCOCC1	1931	11.6	1642	1.2	1555	0.2	/	/	/
Cc1cc(-c2sccc2Br)nc(-n2cccc2)n1	2236	22.1*	1890	10.6	2170*	9.6	18.1	14.2	12.9
CCN(CC)CCNC(=O)CSc1c2c(nc3cc(Cl)ccc13)CCCC2	3055*	23.2*	2230*	46.5*	2600*	24.8*	32.6*	22.1*	22.4
O=C1CC(Sc2nnc(-c3ccccc3)o2)C(=O)N1c1ccccc1 (stereo not given)	/	19.8*	1657	39.1*	/	31.2*	28.2*	21.2*	15.7
COCCNC(=S)N(Cc1cc2cc(C)ccc2n2nnnc12)C1CCCC1	1583	-9.3	1421	1.4	1536	0.9	/	/	/
Nc1c(C(=O)Nc2ccc(F)cc2)sc2nc(-c3ccco3)ccc12	/	10.6	1512	9.3	/	4.0	/	/	/
O=C(Nc1ccc2oc(-c3ccc(F)cc3)nc2c1)c1ccccc1F	/	25.3*	2348*	27.8*	/	20.6	13.7	12.0	6.2
COc1cc(/C=C(\C#N)C(=O)Nc2cccc3ncccc23)cc(OC)c1OC	1866	8.6	1527	9.8	1573	24.2*	3.2	9.9	13.0
C/C(CCC(C)C)=N\NC(=S)NCc1ccccc1	1884	5.3	1595	6.1	1527	2.3	/	/	/
COc1cccc(COCC(O)Cn2cnc3cc(C)c(C)cc32)c1 (stereo not given)	2043	6.4	1565	1.8	1797	-3.8	/	/	/
Cc1cccc(N2CCN(C(=O)c3ccncc3)CC2C)c1 (stereo not given)	/	0.5	1601	-4.1	/	1.5	/	/	/
Cc1ccc(-n2c(-c3cccc(C)c3)n[nH]c2=S)cc1	/	19.8*	1998*	32.2*	/	36.3*	29.7*	22.1*	21.4
COC(=O)CSc1ncnc2c1sc1nc3c(cc12)COC(C)(C)C3	2109	13.2	1748	23.8*	1809	12.4	17.1	15.5	12.0
Cc1c(Cl)c(-c2n[nH]c(=S)n2-c2ccc(F)cc2)nn1C	/	32.6*	2050*	31.2*	/	47.6*	27.7*	17.2	18.7
O=c1[nH]c2ccc(Cl)cc2c(-c2ccccc2)c1SC(=S)N1CCCCC1	/	1.5	1624	22.9*	/	15.7	3.8	1.3	0.1
